NTR1 ag: agonists of human NTR1, primary screen, imaging, U2OS cells, beta-arrestin-GFP, high content. activation, % at 20 µM. 330,000 compounds, 0.17% hits. Neurotensin receptor type 1 (Homo sapiens), P30989. NTR1-U2OS beta-arrestin-GFP spot imaging, agonist mode;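 active = activation at or above 40% of the spot to cytoplasm intensity ratio, with at least 20 cells analyzed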;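 also: 0% = DMSO without peptide and 100% = 100 nM NTR1 peptide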
Target sequence (P30989 whole entry, looked up): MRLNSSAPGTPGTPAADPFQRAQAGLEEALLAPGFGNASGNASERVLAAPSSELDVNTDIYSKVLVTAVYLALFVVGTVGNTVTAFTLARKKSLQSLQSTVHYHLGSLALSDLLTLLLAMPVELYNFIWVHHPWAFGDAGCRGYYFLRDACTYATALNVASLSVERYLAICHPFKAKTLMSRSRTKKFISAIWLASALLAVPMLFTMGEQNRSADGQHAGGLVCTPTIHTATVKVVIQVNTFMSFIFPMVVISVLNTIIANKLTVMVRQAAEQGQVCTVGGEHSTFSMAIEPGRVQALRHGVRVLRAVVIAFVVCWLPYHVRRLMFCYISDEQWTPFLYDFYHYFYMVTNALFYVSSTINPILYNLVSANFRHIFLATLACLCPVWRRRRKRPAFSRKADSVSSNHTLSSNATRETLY
GRIN3A LBD mod: binders of NR3A ligand-binding domain, primary screen, biophysical, differential scanning fluorimetry, uHTS; Glutamate receptor ionotropic, NMDA 3A (GRIN3A) ligand-binding domain; NR3A LBD differential scanning fluorimetry, Tm shift; 0% = protein alone, 100% = glycine-bound protein; Tm shift relative to glycine control, % at 25 µM; 340,000 compounds, 2.5% hits; AID 1259313, 2017;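 active = melting temperature shift of at least 10% of the positive control shift, at one fixed dose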
AHR activator: AHR activators, primary screen, cell-based, luminescence, luciferase reporter, human; activation, % at 5 µM; AHR-responsive luciferase reporter cells; 320,000 compounds, 2.5% hits; Aryl hydrocarbon receptor (Homo sapiens), P35869; AID 2796, 2010; in the data active = activation above about 47%;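 also: 0% = vehicle wells and 100% = reference agonist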
AI-2 QS mod: Vibrio harveyi AI-2 quorum sensing modulators, primary screen, JMH597 strain, luminescence/OD600 ratio; activity change, % at 7.5 µM; Vibrio harveyi JMH597 AI-2 luminescence/OD600 ratio, 9 h; hits give low values; strain lacks LuxN and CqsS sensors; 0 = neutral-control median; 300,000 compounds, 0.4% hits; AID 2094, 2009; in the data active = activity change below about -75%, passing the limit was not always enough;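 also: luminescence divided by OD600 gain over 9 h not by final OD600 alone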
H9c2 protect: cardioprotection against H2O2-induced cell death, primary screen, uHTS, H9c2 cells, ATPLite luminescence; H9c2 cardiomyocytes, H2O2 injury protection, 2 h; protection from H2O2 cell death, % at 20 µM; 360,000 compounds, 0.63% hits;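 active = compounds giving at least 50% protection of heart cells from peroxide-induced death in the single-dose screen, raw or plate-pattern-corrected value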;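 also: 0% = DMSO wells with peroxide and 100% = DMSO wells without peroxide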
Mot1-301 SUMO: yeast Mot1-301 growth rescue at high temperature, primary screen, SUMOylation pathway inhibitor project, S. cerevisiae, ATP luminescence, 38.5C; 320,000 compounds, 1% hits; growth rescue, % at 18.8 µM; S. cerevisiae Mot1-301 growth rescue; percent above DMSO median, 100 means doubled;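 active = every valid replicate shows activation above 250% relative to neutral control wells; inactive = the rest, any valid replicate at or below 250%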;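 also: OY570 slx delta 5 strain wells were the positive control but not used for scaling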
Numbers without * were called inactive; · = no result shown. In the library only some 6.2% were active in any assay of this set; here they are far more common.

SMILES | NTR1 ag | GRIN3A LBD mod | AHR activator | AI-2 QS mod | H9c2 protect | Mot1-301 SUMO
CO[C@H]1/C=C/O[C@@]2(C)Oc3c(C)c(O)c4c(O)c(c(C=NN5CCN(C)CC5)c(O)c4c3C2=O)NC(=O)/C(C)=C\C=C\[C@H](C)[C@H](O)[C@@H](C)[C@@H](O)[C@@H](C)[C@H](OC(C)=O)[C@@H]1C | 4 | 1 | 3 | · | -5 | -5
CCCCC[C@@H]1C=C(C(=O)O)[C@H](c2ccc(F)cc2)N1S(=O)(=O)c1ccc(C)cc1 | 5 | 1 | 1 | · | 27 | 75
c1ccc2nc(-c3nc4ccccc4o3)ccc2c1 | 2 | 1 | 90* | 8 | -20 | -27
CCNc1nc(Oc2ccc(F)cc2)cc(C(F)(F)F)n1 | 1 | 2 | 2 | -4 | -16 | 943*
Cc1cc(N2CCCC2=O)ccc1S(=O)(=O)NC1CCCCC1 | 1 | -2 | 1 | 8 | -13 | -20
CCNC(=O)C1(C)CCCN(Cc2ccc3ccccc3c2Br)C1 (stereo unspecified) | · | · | · | · | -13 | ·
CC(C)CC1C(=O)N(Cc2cn(CCC3OCCCO3)nn2)CCS(=O)(=O)N1Cc1ccc(-c2ccc(Cl)c(Cl)c2)cc1 (stereo unspecified) | · | · | · | · | 10 | ·
CN(C)c1ccc(N2C(=O)CSC2=S)cc1 | 0 | -2 | 52* | 8 | -1 | -8
Fc1ccc(NC(=S)Nc2ccccc2OC(F)F)cc1Cl | -1 | 5 | 1 | 19 | -17 | 0
O=[N+]([O-])c1cc(Cl)ccc1N1CCOCC1 | 0 | -2 | 0 | 8 | 5 | 1
O=C(NCCc1ccccc1)C(=O)NCC1OCCCN1S(=O)(=O)c1cc(F)ccc1F (stereo unspecified) | 0 | 8 | 1 | 8 | 2 | -9
O=C(N/N=C/c1ccc(F)cc1)c1ccccc1 | 2 | -17 | 8 | 37 | -15 | 6
O=C(CSC1=NS(=O)(=O)c2cc(Cl)ccc2N1)Nc1cccc(F)c1 | 1 | 19* | 0 | -2 | 0 | 0
CC(C)(C)OC(=O)NCCc1nnc(S(=O)(=O)Cc2ccc(Cl)cc2Cl)o1 | 4 | 0 | 9 | -89* | -24 | 87
CCC(C(=O)N1CCN(C(=O)c2ccco2)CC1)n1sc2ccccc2c1=O (stereo unspecified) | -1 | -2 | 3 | 7 | 1 | -3
COc1cc(NC(=O)COC(=O)CC(NC(C)=O)c2ccccc2)cc(OC)c1 (stereo unspecified) | 1 | -2 | 3 | 36 | 12 | 352*
CC(C)c1c(C(=O)N/N=C/c2ccoc2)nnn1-c1nonc1N | 1 | -20 | 0 | 1 | 3 | -13
Cc1ccc(C2NC(=O)c3c(sc(C)c3C)N2)c(O)c1 (stereo unspecified) | 0 | 1 | 49* | 2 | -2 | 9
COc1c(Cl)cccc1-c1cn2ccc(C)cc2n1 | 0 | 11* | 4 | 23 | -11 | 87
Cc1ccc(NC(=S)NNc2ccc([N+](=O)[O-])cc2S(=O)(=O)Nc2ccccc2C(=O)O)cc1C | · | 26* | 3 | 12 | 3 | 6
CSc1ccc(C#N)cc1NC(=O)c1ccc(Cl)cc1Cl | 1 | 2 | 59* | 16 | 10 | 19
COc1ccc(S(=O)(=O)N(C)C[C@H]2Oc3c(NC(=O)CCC(F)(F)F)cccc3C(=O)N([C@H](C)CO)C[C@@H]2C)cc1 | 4 | 10* | 1 | · | 5 | 1
COc1ccnc(Oc2ccccc2)c1C(=O)N/C=N/OCc1ccc(F)cc1Cl | 7 | -3 | 5 | 21 | 69* | 322
Cc1ccccc1C(=O)N=c1sccn1C | 2 | 2 | 7 | 35 | 0 | 275
CC(C)n1c(NCc2nc3ccccc3n2C)nc2ccccc21 | -2 | -2 | 15 | 6 | 0 | 3
SMILES | NTR1 ag | GRIN3A LBD mod | AHR activator | AI-2 QS mod | H9c2 protect | Mot1-301 SUMO
O=S(=O)(Nc1nc2ccccc2nc1N1CCN(c2ccccc2)CC1)c1ccc(F)cc1 | 1 | 24* | 23 | 30 | -10 | 526*
COc1cc(NC(=O)c2ccco2)c(C(=O)OCC(=O)c2c[nH]c3ccccc23)cc1OC | 4 | 14* | 55* | 20 | 66* | -12
O=C(COc1ccc(/C=N/NC(=O)c2ccccc2)cc1)Nc1ccc([N+](=O)[O-])cc1 | 1 | 9 | 5 | 32 | -4 | 162
CCOc1ccccc1NC(=O)c1c(Br)cnn1C | 2 | 1 | 59* | -1 | -2 | 11
Cc1ccc(NC(=O)c2cc(-c3cc(C)c(C)cc3O)n[nH]2)cc1C | -1 | 33* | -3 | 7 | -1 | -9
NC(CCc1ccccc1)c1csc(Nc2ccccn2)n1 (stereo unspecified) | · | · | · | · | 18 | ·
Cc1cc(C(=O)COC(=O)C2=NNC(=O)CC2)c(C)n1CCc1ccccc1 | 0 | 0 | 69* | 49 | -3 | ·
NS(=O)(=O)c1ccc(NC(=O)CN2CCc3ccccc32)cc1 | -1 | -1 | 12 | 7 | 2 | 32
O=C(N/N=C\c1ccc(COc2ccc([N+](=O)[O-])cc2)o1)c1ccc(Cl)cc1 | 2 | 3 | 5 | 22 | 5 | 2
CCOC(=O)c1c(S(=O)(=O)Nc2ccc(C)cn2)c(C)n(C)c1C | 0 | 0 | 0 | -9 | -5 | 6
CCCCOc1cccc(C(=O)Nc2ccc(NC(=O)c3cccs3)cc2)c1 | -1 | 22* | 5 | 16 | -14 | 0
O=C(CCc1ccccc1)NNC(=O)Nc1ccc(Cl)cc1 | 3 | -3 | 0 | 8 | -11 | 11
Cc1cc(C(=O)O)c2ccccc2n1 | 0 | -1 | 1 | 14 | -3 | 17
C=CCOc1ccc(C=Nc2ccc(OC)cc2)c(O)c1 | 2 | 7 | 0 | 41 | 63* | -8
Cc1ccc(C(C(=O)NCc2ccccc2)N(Cc2ccco2)C(=O)c2snc(C(N)=O)c2N)o1 (stereo unspecified) | 0 | 1 | 1 | 3 | 61* | -3
Cc1ccc(N2C(=O)C3C(C2=O)C(C(=O)c2ccc(Cl)cc2)N2CCCC32)cc1 (stereo unspecified) | -1 | -2 | 11 | -2 | 8 | 32
CC1CCCC(C)N1C(=O)COC(=O)CNC(=O)c1ccccc1 (stereo unspecified) | -2 | 0 | -1 | · | 0 | 9
COc1ccc(NC(=O)N(C)C[C@H]2Oc3c(NC(=O)c4nc5ccccc5s4)cccc3C(=O)N([C@@H](C)CO)C[C@H]2C)cc1 | 4 | -5 | 3 | · | 14 | 6

Assay outcomes as filed in PubChem.
